Our source for the Potency values is PubChem BioAssay AID720535 (National Center for Advancing Translational Sciences (NCATS), 2013).

Molecules are shown by their SMILES. In all, about 1,600 compounds went through this assay and about 420 (26%) were called active. Not shown: some 40% with an inconclusive outcome. The call rests on the fitted dose curve; in most records, active means well fitted inhibition curve with a large enough effect; inconclusive means small, poorly fitted or top-dose-only effect; inactive means flat fitted curve, though single readings scatter. Shown is part of a subset that was picked to be rich in actives. Where a call stands in place of a potency, no number is given.
Potency means the concentration at half of the fitted maximal effect.

This experiment is described as follows: qHTS for Inhibitors of TGF-b: Cytotox Counterscreen for Cherry Picks. Further: nearly all actives have a fitted effect of over 70% in size. The note with it: HepG2 CAGA-GFP viability, ATP luminescence, 18 h, cells stimulated with TGF-beta, 500 pg/mL; series mostly up to 46.1 µM. An excerpt:
TGF-b is a main component in the TGF-b signaling pathway which plays diverse roles in cellular and development pathways. TGF-b is mediated by transcription factors called "Smads". Although the Smad-dependent pathway is the primary canonical TGF-b signaling mode, TGF-b1 can also activate alternative signaling pathways, including those involving MAPK (ERK, JNK and p38). This interaction may mediate or enhance Smad-dependent responses, or can exert Smad-independent effects. The complexity of this signaling cascade allows the TGF-b superfamily to perform unique, overlapping or redundant functions. We believe that targeting the TGF-beta pathway at the Smad-transcription factor level may eliminate the consequences of disrupting the entire pathway and offer specificity without affecting other signaling pathways. Smad3 is the primary transducer of TGF-b's signals and Smad3 regulates many functions attributed to TGF-b signaling. We hypothesize that Smad3 inhibitors will selectively eliminate Smad3-specific TGF-beta signals without undesired off-target effects. We aim to identify Smad3-small molecule antagonists using a quantitative high throughput screening (qHTS) approach. A high-throughput assay was developed to screen the NIH Molecular Libraries Small Molecule Repository (MLSMR). This is a cell based assay, where TGF-b is tagged with GFP. This is a counterscreen that evaluates the cytotoxicity of the compounds that were identified as hits in the primary cell-based screen (AID 588855). MH087449NIH Chemical Genomics Center [NCGC] NIH Molecular Libraries Probe Centers Network [MLPCN] MLPCN Grant: MH087449 Assay Submitter (PI): Sushil Rane, National Institute of Diabetes and Kidney Diseases
Suspensions of trypsinized HEPG2 CAGA-GFP cells were dispensed into white, tissue culture-treated, solid 1536-well plates at 5uL/well (1000 cells/well final concentration) in DMEM medium supplemented with 1% FBS. Plates were incubated at 37 degrees C for 2 hours, after which 23 nL of compounds or DMSO were delivered to each well using a pin tool. One uL of recombinant TGF-beta in DMEM (1% FBS) was then dispensed (500 pg/mL final concentration), and plates were incubated at 37 degrees C for 18 hours. Two uL of CellTiter Glo (Promega), a luminescence-based viability reagent, was dispensed, followed by a 10 minute room temperature incubation. The plates were then measured on a PerkinElmer ViewLux plate reader for luminescence (clear filter) using a 5 second exposure. The %Activity was determined from the corrected luminescence values. Wells containing media only (no cells) were used to normalize %Activity of identified toxic compounds; media-only wells corresponded to 100%Activity (complete cell-killing), while DMSO-dosed cell controls were used to normalize 0%Activity (no toxicity). Concentration-response curves were fitted to the signals arising from the resulting luminescence. The concentration-effect curves were then classified based on curve quality (r2), response magnitude and degree of measured activity, and compounds were subsequently categorized based on their curve class.
(In qHTS, concentration-response curves come from the screen itself.)
Consider `COc1cc(NC(=O)c2ccccc2NS(=O)(=O)c2ccc(Cl)s2)cc(OC)c1`, for which the Potency was 8.2 µM (active).
Take `Cc1ccc(S(=O)(=O)Nc2nc3ccccc3nc2N2CCc3ccccc3C2)cc1`: the Potency entry was “inactive”.
As to `CCCc1cc(-c2n[nH]c(=S)n2CC)c2ccccc2n1`, the Potency result was “inactive”.
With `CN(C)CCNC(=O)c1ccc(Cl)c2cc3ccccc3nc12`, the Potency was 2.59 µM (active).
As for `Cc1ccc(CN2CC(N3CCC(Cc4ccccc4)CC3)CS2(=O)=O)cc1` (centres undefined), the Potency result is “inactive”.
For `COc1cc(NC(=O)c2[nH]cnc2C(N)=O)cc(C(=O)Nc2cccc(C(F)(F)F)c2)c1`, the Potency was 20.6 µM (active).
With `FC(F)(F)c1ccccc1Cc1c(-c2ccccc2)nc2c3ccccc3ccn12`, the Potency result is “inactive”.
In the case of `Cc1ccc(C)c(S(=O)(=O)N2CCN(CC(=O)Nc3ccc([N+](=O)[O-])cc3)CC2)c1`, the Potency result was “inactive”.
Regarding `CCOC(=O)C1=C(N)N(c2ccc(C)cc2)C2=C(C(=O)CCC2)C1c1cccs1` (centres undefined), the Potency result is “inactive”.
As to `CC(=O)c1cccc(-c2cnc3c(NC=O)cc(-c4ccc(N(C)C)cc4)cn23)c1`, the Potency entry was “inactive”.
Regarding `CN(C(=O)c1cccc(NC(=O)Cc2cccc([N+](=O)[O-])c2)c1)C1CCCCC1`, the Potency result is “inactive”.
For `CN(C)c1nc(=Nc2cccc(Cl)c2)ss1`, the Potency result was “inactive”.
For the compound `Cc1cccc(NC(=O)c2nc(S(=O)(=O)Cc3ccccc3)ncc2Cl)c1`, the Potency was 4.61 µM (active).
The value for `COc1cccc(CNc2nc(NCc3ccccc3OC)nc3ccsc23)c1` was 16.4 µM (active).
On to `COC(=O)COc1cccc2c(=O)n(CC(=O)NCc3ccccc3)ccc12`, for which the Potency result is “inactive”.
For `O=C(Nc1ccc(Cl)cc1)Nc1nnc(/C=C/c2ccccc2)s1`, the Potency entry was “inactive”.
In the case of `Fc1cc(F)c2nc(Nc3nc4c(F)cccc4s3)sc2c1`, the Potency result is “inactive”.
As to `COc1cccc2sc(N(CCCN(C)C)C(=O)CCS(=O)(=O)c3ccccc3)nc12`, the Potency was 13 µM (active).
To `COc1ccc(-c2onc(C)c2-c2ccc3c(c2)OCCO3)c(O)c1` belongs “inactive”; to `COc1ccc(CC(=O)Nc2ccccc2NC(=O)c2ccco2)cc1OC`, “inactive”.
The value for `COc1cc(CC(=O)Nc2nc(-c3ccc(F)c(F)c3)cs2)cc(OC)c1OC` was 9.2 µM (active); that for `Cc1ccc(S(=O)(=O)Nc2ccc3c(c2)C(=O)N([C@H](C)CO)C[C@@H](C)[C@@H](CN(C)C(=O)Nc2cccc4ccccc24)O3)cc1` was “inactive”.
On to `COc1ccc2nc(N3CCN(C(=O)c4ccc([N+](=O)[O-])o4)CC3)sc2c1`, for which the Potency was 23.1 µM (active).
Consider `O=c1[nH]c(CCl)nc2cc(-c3ccc(Cl)cc3)sc12`, for which the Potency is 23.1 µM (active).
On to `COc1ccc(C)cc1S(=O)(=O)N1CCN(S(=O)(=O)c2cc(C(=O)O)ccc2C)CC1`, for which the Potency result was “inactive”.
To `O=C(/C(=C/c1cccc(Cl)c1)c1nc2ccccc2[nH]1)c1ccccc1` belongs 6.51 µM (active).
Turning to `CN(c1ccccc1)S(=O)(=O)c1ccc(C(=O)N2CCN(c3ccccc3Cl)CC2)cc1`, the Potency result is “inactive”.
The value for `CC[C@H]1CN2CCc3cc(OC)c(OC)cc3[C@@H]2C[C@@H]1C[C@H]1NCCc2cc(OC)c(OC)cc21` was 3.66 µM (active).
`Cc1cccc2sc(N(CCCN(C)C)C(=O)CCS(=O)(=O)c3ccccc3)nc12`: the Potency was 18.4 µM (active).
Turning to `Cc1cccc(CS(=O)(=O)c2ncc(Cl)c(C(=O)Nc3ccc(F)cc3)n2)c1`, the Potency was 10.3 µM (active).
As to `OCCCNc1nccc(-c2cc(Nc3cccc(Cl)c3)ncn2)n1`, the Potency is 0.651 µM (active).
Turning to `Cn1c(=O)n(C)c2cc(S(=O)(=O)N3CCCc4ccccc43)ccc21`, the Potency result is “inactive”.
The value for `CC1CCc2c(nc3ncnn3c2Nc2ccc(OC(F)(F)F)cc2)C1` (centres undefined) was “inactive”.
As to `Cc1cc(C)cc(N(CC(=O)N2CC=C(c3ccccc3)CC2)S(=O)(=O)c2c(C)noc2C)c1`, the Potency result was “inactive”.
To `O=C(Nc1nnc(S(=O)(=O)N2CCCCCC2)s1)c1cccc(Br)c1` belongs 7.31 µM (active).
As to `O=C(NC1=CC(=O)c2ccccc2C1=O)c1ccccc1`, the Potency is 8.2 µM (active).
In the case of `Cc1ccnc(NC(=O)C2CCN(S(=O)(=O)c3c(C)c(C)cc(C)c3C)CC2)c1`, the Potency is 11.6 µM (active).
Turning to `Clc1ccc2c(c1)C1=C(C(c3ccncc3)O2)C(c2ccc(Br)cc2)n2ncnc2N1` (centres undefined), the Potency entry was “inactive”.
The value for `c1ccc2cc3c(NCCN4CCOCC4)ccnc3cc2c1` was 18.4 µM (active).
